# Assay results from ChEMBL document CHEMBL1961873, “Compounds: GSK PKIS; Assays: Nanosyn kinase panel” (2012).
# How the values were obtained:
# [1] = biological target: T1, Inhibitor of nuclear factor kappa-B kinase subunit epsilon (Homo sapiens) (UniProt Q14164); conditions: at 1 µM;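 further: reported values are averaged percent inhibition figures against human IKKε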
# T1 sequence (whole entry): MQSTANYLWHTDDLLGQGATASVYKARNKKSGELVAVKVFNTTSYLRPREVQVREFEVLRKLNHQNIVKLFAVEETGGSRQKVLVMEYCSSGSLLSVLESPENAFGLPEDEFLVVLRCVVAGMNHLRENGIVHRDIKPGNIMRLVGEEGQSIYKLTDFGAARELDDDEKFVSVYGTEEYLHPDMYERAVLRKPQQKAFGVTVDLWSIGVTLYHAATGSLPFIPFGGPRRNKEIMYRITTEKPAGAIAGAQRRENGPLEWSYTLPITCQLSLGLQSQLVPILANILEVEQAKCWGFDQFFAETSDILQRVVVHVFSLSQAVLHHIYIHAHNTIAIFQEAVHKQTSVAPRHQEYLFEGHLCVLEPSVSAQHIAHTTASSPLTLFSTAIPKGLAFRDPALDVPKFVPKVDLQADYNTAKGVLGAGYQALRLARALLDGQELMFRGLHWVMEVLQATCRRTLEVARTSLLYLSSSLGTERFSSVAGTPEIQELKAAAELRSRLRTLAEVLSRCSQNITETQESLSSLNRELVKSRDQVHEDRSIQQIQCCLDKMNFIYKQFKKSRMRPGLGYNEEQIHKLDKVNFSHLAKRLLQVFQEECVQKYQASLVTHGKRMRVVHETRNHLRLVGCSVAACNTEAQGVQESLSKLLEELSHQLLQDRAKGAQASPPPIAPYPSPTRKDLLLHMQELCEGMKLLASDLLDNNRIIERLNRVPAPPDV
# [2] = biological target: T2, Serine/threonine-protein kinase Nek1 (Homo sapiens) (UniProt Q96PY6); conditions: at 0.1 µM
# T2 sequence (whole entry): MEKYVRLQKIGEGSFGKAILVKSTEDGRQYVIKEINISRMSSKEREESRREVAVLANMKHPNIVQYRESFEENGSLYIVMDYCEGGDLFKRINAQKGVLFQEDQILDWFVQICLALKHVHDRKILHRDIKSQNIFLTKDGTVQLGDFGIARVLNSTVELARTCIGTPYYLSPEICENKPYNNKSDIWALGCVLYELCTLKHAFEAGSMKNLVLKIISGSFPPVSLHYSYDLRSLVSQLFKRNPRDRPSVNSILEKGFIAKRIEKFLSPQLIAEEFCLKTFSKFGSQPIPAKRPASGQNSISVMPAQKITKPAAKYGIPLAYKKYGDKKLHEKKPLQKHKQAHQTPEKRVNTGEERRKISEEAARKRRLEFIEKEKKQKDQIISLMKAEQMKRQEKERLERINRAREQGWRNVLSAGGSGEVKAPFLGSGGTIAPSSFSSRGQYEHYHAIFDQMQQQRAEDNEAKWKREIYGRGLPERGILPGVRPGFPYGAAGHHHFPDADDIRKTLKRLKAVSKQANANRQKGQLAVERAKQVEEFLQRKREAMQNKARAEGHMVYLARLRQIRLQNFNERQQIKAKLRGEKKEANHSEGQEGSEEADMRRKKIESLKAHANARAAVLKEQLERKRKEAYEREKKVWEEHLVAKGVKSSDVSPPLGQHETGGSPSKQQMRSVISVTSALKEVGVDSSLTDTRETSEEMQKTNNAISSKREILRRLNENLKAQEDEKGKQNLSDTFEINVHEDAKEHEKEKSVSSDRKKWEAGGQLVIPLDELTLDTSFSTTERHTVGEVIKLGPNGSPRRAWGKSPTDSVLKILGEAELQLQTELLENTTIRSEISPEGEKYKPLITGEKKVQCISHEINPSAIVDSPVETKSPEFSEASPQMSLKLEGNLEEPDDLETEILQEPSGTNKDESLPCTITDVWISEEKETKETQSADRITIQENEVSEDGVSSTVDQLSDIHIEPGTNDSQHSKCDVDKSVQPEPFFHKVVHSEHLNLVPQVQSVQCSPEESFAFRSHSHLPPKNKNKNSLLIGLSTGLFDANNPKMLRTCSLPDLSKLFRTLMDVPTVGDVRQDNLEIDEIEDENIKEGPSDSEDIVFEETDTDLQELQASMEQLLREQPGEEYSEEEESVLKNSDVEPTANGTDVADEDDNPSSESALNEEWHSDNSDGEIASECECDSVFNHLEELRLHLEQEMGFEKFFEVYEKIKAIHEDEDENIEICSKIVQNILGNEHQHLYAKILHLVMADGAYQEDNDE
# [3] = biological target: T2, Serine/threonine-protein kinase Nek1 (Homo sapiens); conditions: at 1 µM
# [4] = biological target: T3, Serine/threonine-protein kinase Nek2 (Homo sapiens) (UniProt P51955); conditions: at 0.1 µM
# T3 sequence (whole entry): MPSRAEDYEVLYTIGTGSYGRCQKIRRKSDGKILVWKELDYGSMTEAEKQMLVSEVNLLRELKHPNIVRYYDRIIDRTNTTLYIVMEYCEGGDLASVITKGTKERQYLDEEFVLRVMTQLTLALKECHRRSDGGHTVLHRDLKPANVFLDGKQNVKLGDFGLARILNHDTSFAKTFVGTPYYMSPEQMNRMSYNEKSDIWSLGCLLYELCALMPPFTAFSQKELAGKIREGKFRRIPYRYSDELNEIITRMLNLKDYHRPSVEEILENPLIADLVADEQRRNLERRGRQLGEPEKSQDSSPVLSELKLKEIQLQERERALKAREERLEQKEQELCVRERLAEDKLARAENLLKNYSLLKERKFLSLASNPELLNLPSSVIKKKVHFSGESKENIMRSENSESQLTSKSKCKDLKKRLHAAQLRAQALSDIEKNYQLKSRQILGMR
# [5] = biological target: T3, Serine/threonine-protein kinase Nek2 (Homo sapiens); conditions: at 1 µM
# [6] = biological target: Serine/threonine-protein kinase Nek6 (Homo sapiens) (UniProt Q9HC98); conditions: at 0.1 µM
# Chain of Serine/threonine-protein kinase Nek6 (Homo sapiens) (Q9HC98 whole entry): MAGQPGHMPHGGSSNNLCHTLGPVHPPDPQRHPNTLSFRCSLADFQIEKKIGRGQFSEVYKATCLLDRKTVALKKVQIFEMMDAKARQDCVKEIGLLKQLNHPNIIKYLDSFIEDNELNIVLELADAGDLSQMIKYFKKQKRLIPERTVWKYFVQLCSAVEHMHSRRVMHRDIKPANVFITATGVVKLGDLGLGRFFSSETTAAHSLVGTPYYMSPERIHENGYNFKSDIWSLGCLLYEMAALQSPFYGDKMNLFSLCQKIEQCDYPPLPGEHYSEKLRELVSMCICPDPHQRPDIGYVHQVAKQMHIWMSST
# [7] = biological target: Serine/threonine-protein kinase Nek6 (Homo sapiens) (UniProt Q9HC98); conditions: at 1 µM
# [8] = biological target: Serine/threonine-protein kinase Nek7 (Homo sapiens) (UniProt Q8TDX7); conditions: at 0.1 µM
# Chain of Serine/threonine-protein kinase Nek7 (Homo sapiens) (Q8TDX7 whole entry, looked up): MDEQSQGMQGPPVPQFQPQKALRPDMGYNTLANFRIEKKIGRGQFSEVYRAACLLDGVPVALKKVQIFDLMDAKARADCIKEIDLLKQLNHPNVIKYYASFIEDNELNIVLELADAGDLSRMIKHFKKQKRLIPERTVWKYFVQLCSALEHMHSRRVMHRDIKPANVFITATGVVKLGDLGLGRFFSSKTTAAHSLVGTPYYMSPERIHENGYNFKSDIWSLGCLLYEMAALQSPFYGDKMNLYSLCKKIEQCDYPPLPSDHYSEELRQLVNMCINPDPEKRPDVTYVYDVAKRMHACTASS
# [9] = biological target: Serine/threonine-protein kinase Nek7 (Homo sapiens) (UniProt Q8TDX7); conditions: at 1 µM
# [10] = biological target: T4, Serine/threonine-protein kinase Nek9 (Homo sapiens) (UniProt Q8TD19); conditions: at 0.1 µM;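 further: reported value is the mean percent inhibition of NEK9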
# T4 sequence (whole entry): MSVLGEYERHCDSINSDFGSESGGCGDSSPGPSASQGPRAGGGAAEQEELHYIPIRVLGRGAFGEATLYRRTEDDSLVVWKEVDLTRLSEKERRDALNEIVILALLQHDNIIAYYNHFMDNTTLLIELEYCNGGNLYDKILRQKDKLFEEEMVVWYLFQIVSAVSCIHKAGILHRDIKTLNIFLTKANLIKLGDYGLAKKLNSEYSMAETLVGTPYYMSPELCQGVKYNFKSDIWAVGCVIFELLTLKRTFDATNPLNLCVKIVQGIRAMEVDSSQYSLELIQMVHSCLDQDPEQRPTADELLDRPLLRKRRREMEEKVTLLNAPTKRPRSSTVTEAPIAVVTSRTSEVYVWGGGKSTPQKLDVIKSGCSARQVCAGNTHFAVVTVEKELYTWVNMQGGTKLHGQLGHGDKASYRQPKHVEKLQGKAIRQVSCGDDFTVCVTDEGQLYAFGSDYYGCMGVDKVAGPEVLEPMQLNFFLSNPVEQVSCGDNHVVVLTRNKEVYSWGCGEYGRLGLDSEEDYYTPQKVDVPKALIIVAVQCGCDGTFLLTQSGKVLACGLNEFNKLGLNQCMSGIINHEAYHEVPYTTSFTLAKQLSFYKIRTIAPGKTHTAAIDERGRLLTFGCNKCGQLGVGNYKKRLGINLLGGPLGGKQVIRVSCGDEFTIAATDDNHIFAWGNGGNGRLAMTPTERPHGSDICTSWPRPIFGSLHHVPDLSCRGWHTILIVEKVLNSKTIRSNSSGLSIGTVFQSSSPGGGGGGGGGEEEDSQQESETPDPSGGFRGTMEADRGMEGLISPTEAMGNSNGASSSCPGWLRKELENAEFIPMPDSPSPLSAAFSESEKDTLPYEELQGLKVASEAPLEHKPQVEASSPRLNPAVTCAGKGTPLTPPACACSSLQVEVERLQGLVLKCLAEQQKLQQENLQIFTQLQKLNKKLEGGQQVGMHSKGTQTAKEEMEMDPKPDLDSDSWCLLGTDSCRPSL
smiles,measurement,setting,value
CS(=O)(=O)Nc1ccc(-c2cc(-c3ccccc3)cc(C(N)=O)c2N)cc1,inhibition,[1],1.3%
same,inhibition,[2],1.84%
same,inhibition,[3],1.25%
same,inhibition,[4],4.07%
same,inhibition,[5],2.73%
same,inhibition,[6],1.42%
same,inhibition,[7],-0.5%
same,inhibition,[8],1.35%
same,inhibition,[9],6.39%
same,inhibition,[10],2.67%
